Data published in PubChem BioAssay (NCI).
Compounds without any hit were thinned out: in the full panel of roughly 79,000, 15% have a hit. Unmarked numbers belong to inactive results. Activity calls are given as the source filed them. Cut-off read from the data, not from the text of the source: active = growth inhibition above about 70%; inactive = the rest.

Key:
[1] = NCI Yeast Anticancer Drug Screen. Data for the rad50 strain (AID 155);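 note: 0% = growth of vehicle-only cultures of the same strain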; settings: S. cerevisiae rad50 strain growth inhibition, hits give high values
How it was run: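 Compounds were tested on a yeast strain with an engineered DNA damage repair alteration; the reported value is growth inhibition normalised to vehicle treatment.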

[2] = NCI Yeast Anticancer Drug Screen. Data for the mec2-1 strain (AID 157); settings: S. cerevisiae mec2-1 strain, hits give high values
How it was run: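 Vehicle-treated cultures served as reference for growth inhibition of compound-exposed mec2-1 yeast.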

[3] = NCI Yeast Anticancer Drug Screen. Data for the sgs1 mgt1 strain (AID 161);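 note: 0% = growth of cultures given vehicle only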; settings: S. cerevisiae sgs1 mgt1 strain, hits give high values
How it was run: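 Inhibition of yeast growth, normalised to vehicle-treated controls, is reported for a strain bearing genetic alterations in DNA damage repair.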

[4] = NCI Yeast Anticancer Drug Screen. Data for the cln2 rad14 strain (AID 165);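 note: 0% = growth equal to vehicle treated cultures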; settings: S. cerevisiae cln2 rad14 strain, hits give high values
How it was run: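 Each compound was tested on cln2 rad14 yeast. Inhibition of growth was calculated against vehicle-exposed controls.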

[5] = NCI Yeast Anticancer Drug Screen. Data for the bub3 strain (AID 167); settings: S. cerevisiae bub3 mutant strain, hits give high values
How it was run: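 Growth of a checkpoint-deficient yeast mutant is measured after compound exposure. Values represent inhibition relative to vehicle.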

[6] = NCI Yeast Anticancer Drug Screen. Data for the mlh1 rad18 strain (AID 175); settings: S. cerevisiae mlh1 rad18 strain growth inhibition, hits give high values
How it was run: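 Vehicle-treated cultures served as the reference for growth inhibition in a yeast strain carrying DNA damage repair alterations exposed to each compound.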

[7] = at 5.0 µM (retest, dose inferred, filed as 0.5)
[8] = at 50.0 µM (retest, dose inferred, filed as 5.0)

Compound | growth inhibition [1, 7] | growth inhibition [1, 8] | growth inhibition ([1]; at 50.0 µM) | growth inhibition [2, 7] | growth inhibition [2, 8] | growth inhibition ([2]; at 50.0 µM) | growth inhibition [3, 7] | growth inhibition [3, 8] | growth inhibition ([3]; at 50.0 µM) | growth inhibition [4, 7] | growth inhibition [4, 8] | growth inhibition ([4]; at 50.0 µM) | growth inhibition [5, 7] | growth inhibition [5, 8] | growth inhibition ([5]; at 50.0 µM) | growth inhibition [6, 7] | growth inhibition [6, 8] | growth inhibition ([6]; at 50.0 µM)
CCC[CH2][Sn]([CH2]CCC)([O]C(=O)c1cc(OC)c(OC)cc1OC)[O][Sn]([CH2]CCC)([CH2]CCC)[O]C(=O)c1cc(OC)c(OC)cc1OC | 94% (active) | 97% (active) | 88.5% (active) | 96% (active) | 98% (active) | 91% (active) | 96% (active) | 99% (active) | 91.5% (active) | 92% (active) | 98% (active) | 90.2% (active) | 97% (active) | 98% (active) | 90.5% (active) | 96% (active) | 97% (active) | 89% (active)
COc1ccccc1/C=C(\NC(=O)c1ccccc1)c1nc2ccccc2[nH]1 | 42% | 96% (active) | 97.8% (active) | 30% | 98% (active) | 95% (active) | 38% | 99% (active) | 96.4% (active) | 16% | 74% (active) | 95% (active) | 3% | 88% (active) | 98% (active) | 21% | 96% (active) | 96.4% (active)
O=C1c2ccccc2-c2cc(S)c([N+](=O)[O-])cc21 | -10% | 12% | 9.15% | -9% | 10% | 18.5% | -1% | 12% | 36.8% | 1% | 2% | 21% | 4% | 14% | 9.45% | -6% | 4% | 18.5%
CC(CC(=O)c1ccc2sc3ccccc3c2c1)C(=O)O (configuration not stated) | 6% | 35% | 58.4% | -4% | 47% | 33.6% | 14% | 62% | 49.2% | -2% | 24% | 60.4% | -2% | 21% | 27.3% | 15% | 59% | 56.8%
CC(C)C1=CC23CCC4C(C)(C(=O)O)CCCC4(C)C2CC1C(C(=O)O)C3C(=O)O (configuration not stated) | 80% (active) | 99% (active) | 98.4% (active) | 89% (active) | 99% (active) | 98.1% (active) | 52% | 98% (active) | 94.9% (active) | 86% (active) | 99% (active) | 98% (active) | 84% (active) | 99% (active) | 97.6% (active) | 88% (active) | 98% (active) | 96% (active)
Cc1nc(N)nn1C | -1% | 10% | 2.9% | 0% | -2% | 6.1% | -3% | -1% | -3.55% | -4% | 0% | 6.7% | 0% | -2% | 44.2% | 1% | 2% | -0.4%
CC(C)(C)CC(C)(C)c1ccc(O)cc1O | 7% | 99% (active) | 99.5% (active) | 7% | 99% (active) | 99.5% (active) | -3% | 99% (active) | 99.2% (active) | 2% | 98% (active) | 98.8% (active) | 36% | 99% (active) | 98.8% (active) | 6% | 99% (active) | 99.3% (active)
O=c1c(Cl)c(Cl)c(=O)c2sc3cc(Cl)ccc3[nH]c1=2 | 6% | 51% | 95.5% (active) | 3% | 27% | 95% (active) | -3% | 46% | 88% (active) | 2% | 7% | 95% (active) | 6% | 19% | 95.5% (active) | 2% | 59% | 96.9% (active)
N#Cc1cc([N+](=O)[O-])ccc1NC(=O)/C(=N/N)C(C(=O)c1ccc(Cl)c(Cl)c1)C1OC(=O)c2ccccc21 (configuration not stated) | 23% | 23% | 91.8% (active) | 11% | 11% | 92.2% (active) | 18% | 18% | 91.2% (active) | 1% | 1% | 90.2% (active) | 11% | 11% | 92.4% (active) | 5% | 5% | 92% (active)
